Inconclusive results are not listed. Calls of active or inactive are those of the source. Calls follow the shape of the full dose curve.

This experiment is described as follows: qHTS for inhibitors of Rabies Virus screened against the NCATS CANVASS Library (AID 1347402). Also: 0% is about no effect. Particulars: Rabies virus infection cell assay; series mostly up to 45.9 µM; activity change, negative = inhibition: at the top concentration.
In the case of `C/C=C/C1C=CC2CC(C)CC(C)C2C1C(=O)CC(=O)NC(CO)C/C=C/CCCCC` (centres undefined), the “activity change, negative = inhibition” value is -19% (inactive).

For the compound `C[C@@]12C[C@@H](C[C@@H]3C(=O)O[C@@H](c4ccoc4)[C@H](OC(=O)c4ccccc4)[C@@H]31)OC2=O`, the “activity change, negative = inhibition” value was -29.9% (inactive). Next, `CS/C=C/C(N)=O`: -10.9% (inactive). For `O=C(O)CC1OCc2c(O)cccc21` (centres undefined) the value was -1.57% (inactive). For `CN1C(=O)C(=O)N2C(=C[C@]3(c4c[nH]c5ccccc45)c4ccccc4N[C@H]23)C1=O` the value was -6.33% (inactive); for `COC(=O)[C@]1([C@H]2CCC(=O)O2)CC(=O)c2c(O)cc(C)cc2O1`, -10.4% (inactive). For the compound `C[C@]12CCC[C@](C)(C(=O)O)[C@@H]1CC[C@@]1(C)c3cocc3CC[C@H]21`, the “activity change, negative = inhibition” value was -21.6% (inactive).

As for `COC(=O)c1cccc2oc(-c3cccc4oc(-c5c(C)cccc5O)nc34)nc12`, the “activity change, negative = inhibition” value was -35.4% (inactive). For `COc1cc(O)c2c3c(c(O)cc(C)c13)C(=O)OC2` the value was -1.84% (inactive).

The values are drawn from PubChem BioAssay (NCATS).
